Source: PubChem BioAssay (NCI)
About 79,000 compounds went through this panel and 15% of them were active in at least one assay; those are over-represented in the sample as a whole. Values without a mark were called inactive. Activity calls are given as the source filed them. No stated cut-off is given here; in the data, active means growth inhibition above about 70%; inactive means the rest.

Test: NCI Yeast Anticancer Drug Screen. Data for the mlh1 rad18 strain (AID 175)
Conditions: S. cerevisiae mlh1 rad18 strain growth inhibition; at 5.0 µM (retest, dose inferred, filed as 0.5); hits give high values
Outline: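 Test agents were incubated with a yeast strain of defined genotype (DNA damage repair defect). Inhibition of growth was derived by comparison with vehicle-exposed cultures.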

SMILES	growth inhibition
O=C1C(N=Nc2ccccc2)=C(O)C2C3C=CC(C3)C12 (stereo not drawn)	17%
CC1CCCC(C(O)(C(=O)O)C2CCCC(C)C2)C1 (stereo not drawn)	15%
Cc1c(Cl)ccc2c1NC(=O)C2(O)CC(=O)c1ccc(Cl)cc1 (stereo not drawn)	13%
Cc1cc2c(=O)[nH]c(N)nc2nc1C	-21%
C=C1C(=O)O[C@@H]2C[C@@]3(C)CCC[C@H](C)C3=C[C@H]12	14%
CCC(=NCCCCCCN=C(CC)c1cc(C)cc([N+](=O)[O-])c1O)c1cc(C)cc([N+](=O)[O-])c1O.[Fe]	11%
CCCCN(CCCC)CC(O)c1cc(-c2ccc(Cl)cc2)nc2c(Cl)cccc12 (stereo not drawn)	-3%
COc1ccc2c(c1)CC/C(=C\c1ccc(OCCN(C)C)cc1)C2=O	6%
CCOC(=O)c1cc2c(nc1NCc1ccc(OC)c(OC)c1)/C(=C/c1ccccc1)CCCC2	58%
CSCS(=O)C[C@H](CO)NC(=O)/C=C/c1c(C)[nH]c(=O)[nH]c1=O (stereo partly drawn)	25%
CCOC(=O)c1c(N)sc2c1CCCCC2	-142%
Cc1cc(N)c(C)c2c1[nH]c1ccc(Br)cc12	3%
N=C(N)Sc1ccc([N+](=O)[O-])cc1Cl	63%
COc1c(OC)c(C2(O)C(=O)N(C)c3ccccc32)c(OC)c(OC)c1C1(O)C(=O)N(C)c2ccccc21 (stereo not drawn)	-1%
Fc1cccc(NC(=S)SCc2ccc(Cl)cc2)c1	23%
Cc1ccc(/C=N/NS(=O)(=O)c2ccccc2)c(C)c1	-11%
CCCCCCCCCCCCNC(=O)C[n+]1cccc(C(=O)N(C)C)c1	7%
CN(C)C(=S)/N=c1\ss/c(=N\S(=O)(=O)c2ccccc2)n1-c1ccccc1	-1%
O=C(NCCCl)Nc1c2ccccc2nc2ccccc12	9%
COc1ccccc1NC(=O)/C(=C/c1ccccc1)C(C)=O	3%

SMILES	growth inhibition
Oc1[nH]c2ccccc2c1N=NC(=S)NCc1ccccn1	26%
c1cc2c(cc1CCCCCCCCCCc1ccc3c(c1)CCC3)CCC2	-2%
C=Cc1ccccc1C1(O)C=CC(OC)(OC)C=C1	21%
CN(C)CC1CCc2c(ccc3ccccc23)C1=O (stereo not drawn)	40%
CCCCC(C)(C)OC(=O)Nc1ccc(Br)cc1	-2%
O=C(Nc1ccc(F)c(Cl)c1)Oc1ccc(Br)cc1Br	-3%
CCO/C=C1\N=C(C(O)(c2ccc(Cl)cc2)c2ccc(Cl)cc2)OC1=O	-1%
O=C1c2ccccc2C(O)(c2ccccc2)c2c(Cl)cccc21 (stereo not drawn)	-12%
Nc1ccccc1-c1nc2c(ccc3ccccc32)[nH]1	0%
CCCCCCCCCCCCCCNCCN	25%
CC(C)CCCC(C)C1CCC2C3CC=C4OC(=O)CCC4(C)C3CCC12C (stereo not drawn)	-1%
CC(Br)C(=O)c1ccc2cc(Cl)c3ccccc3c2c1 (stereo not drawn)	7%
N#CSc1ccc2nc(NCO)sc2c1	45%
c1ccc2c3[nH]c(c2c1)=Nc1ccc(cc1)-c1nc2ccc(cc2o1)N=c1[nH]c(c2ccccc12)=Nc1ccc2nc(oc2c1)-c1ccc(cc1)N=3	50%
CCOc1ccc2nc(NC(=O)c3c/c(=N\NC(=O)C[N+](C)(C)C)c4ccc(O)cc4o3)sc2c1	41%
C[C@@H]1CC=C[C@@H](NC(=O)OCc2ccccc2)[C@H]1C=O	-20%
O=C(/C=C/c1cccc([N+](=O)[O-])c1)CCl	-32%
CCC[CH2][Sn]([CH2]CCC)([O]C(=O)c1cccc(F)c1F)[O]C(=O)c1cccc(F)c1F	67%
O=C(O)CCC(=O)NNc1ccccc1	20%

Same assay, conditions: S. cerevisiae mlh1 rad18 strain growth inhibition; at 50.0 µM (retest, dose inferred, filed as 5.0); hits give high values

SMILES	growth inhibition
O=C1C(N=Nc2ccccc2)=C(O)C2C3C=CC(C3)C12 (stereo not drawn)	98% (active)
CC1CCCC(C(O)(C(=O)O)C2CCCC(C)C2)C1 (stereo not drawn)	79% (active)
Cc1c(Cl)ccc2c1NC(=O)C2(O)CC(=O)c1ccc(Cl)cc1 (stereo not drawn)	99% (active)
Cc1cc2c(=O)[nH]c(N)nc2nc1C	-2%
C=C1C(=O)O[C@@H]2C[C@@]3(C)CCC[C@H](C)C3=C[C@H]12	96% (active)
CCC(=NCCCCCCN=C(CC)c1cc(C)cc([N+](=O)[O-])c1O)c1cc(C)cc([N+](=O)[O-])c1O.[Fe]	63%
CCCCN(CCCC)CC(O)c1cc(-c2ccc(Cl)cc2)nc2c(Cl)cccc12 (stereo not drawn)	-4%
COc1ccc2c(c1)CC/C(=C\c1ccc(OCCN(C)C)cc1)C2=O	28%
CCOC(=O)c1cc2c(nc1NCc1ccc(OC)c(OC)c1)/C(=C/c1ccccc1)CCCC2	92% (active)
CSCS(=O)C[C@H](CO)NC(=O)/C=C/c1c(C)[nH]c(=O)[nH]c1=O (stereo partly drawn)	98% (active)
CCOC(=O)c1c(N)sc2c1CCCCC2	-88%
Cc1cc(N)c(C)c2c1[nH]c1ccc(Br)cc12	98% (active)
N=C(N)Sc1ccc([N+](=O)[O-])cc1Cl	96% (active)
COc1c(OC)c(C2(O)C(=O)N(C)c3ccccc32)c(OC)c(OC)c1C1(O)C(=O)N(C)c2ccccc21 (stereo not drawn)	22%
Fc1cccc(NC(=S)SCc2ccc(Cl)cc2)c1	99% (active)
Cc1ccc(/C=N/NS(=O)(=O)c2ccccc2)c(C)c1	46%
CCCCCCCCCCCCNC(=O)C[n+]1cccc(C(=O)N(C)C)c1	44%
CN(C)C(=S)/N=c1\ss/c(=N\S(=O)(=O)c2ccccc2)n1-c1ccccc1	15%
O=C(NCCCl)Nc1c2ccccc2nc2ccccc12	41%
COc1ccccc1NC(=O)/C(=C/c1ccccc1)C(C)=O	26%

SMILES	growth inhibition
Oc1[nH]c2ccccc2c1N=NC(=S)NCc1ccccn1	99% (active)
c1cc2c(cc1CCCCCCCCCCc1ccc3c(c1)CCC3)CCC2	-38%
C=Cc1ccccc1C1(O)C=CC(OC)(OC)C=C1	32%
CN(C)CC1CCc2c(ccc3ccccc23)C1=O (stereo not drawn)	78% (active)
CCCCC(C)(C)OC(=O)Nc1ccc(Br)cc1	96% (active)
O=C(Nc1ccc(F)c(Cl)c1)Oc1ccc(Br)cc1Br	80% (active)
CCO/C=C1\N=C(C(O)(c2ccc(Cl)cc2)c2ccc(Cl)cc2)OC1=O	10%
O=C1c2ccccc2C(O)(c2ccccc2)c2c(Cl)cccc21 (stereo not drawn)	41%
Nc1ccccc1-c1nc2c(ccc3ccccc32)[nH]1	-18%
CCCCCCCCCCCCCCNCCN	29%
CC(C)CCCC(C)C1CCC2C3CC=C4OC(=O)CCC4(C)C3CCC12C (stereo not drawn)	94% (active)
CC(Br)C(=O)c1ccc2cc(Cl)c3ccccc3c2c1 (stereo not drawn)	99% (active)
N#CSc1ccc2nc(NCO)sc2c1	97% (active)
c1ccc2c3[nH]c(c2c1)=Nc1ccc(cc1)-c1nc2ccc(cc2o1)N=c1[nH]c(c2ccccc12)=Nc1ccc2nc(oc2c1)-c1ccc(cc1)N=3	93% (active)
CCOc1ccc2nc(NC(=O)c3c/c(=N\NC(=O)C[N+](C)(C)C)c4ccc(O)cc4o3)sc2c1	52%
C[C@@H]1CC=C[C@@H](NC(=O)OCc2ccccc2)[C@H]1C=O	40%
O=C(/C=C/c1cccc([N+](=O)[O-])c1)CCl	98% (active)
CCC[CH2][Sn]([CH2]CCC)([O]C(=O)c1cccc(F)c1F)[O]C(=O)c1cccc(F)c1F	67%
O=C(O)CCC(=O)NNc1ccccc1	94% (active)
